The results in this text go back to article PMC7819943, “Rice protein-binding microarrays: a tool to detect cis-acting elements near promoter regions in rice”.

In all, about 39,000 sequences were measured (“fluorescence intensity (a.u.)”: median about 4,300, highest 2% from about 39,000 on). The full list was thinned out, with the highest values kept by preference.

The target in the test is T1, OsSMF1 (Oryza sativa, UniProt Q6ZLB0 1-436).
T1 sequence: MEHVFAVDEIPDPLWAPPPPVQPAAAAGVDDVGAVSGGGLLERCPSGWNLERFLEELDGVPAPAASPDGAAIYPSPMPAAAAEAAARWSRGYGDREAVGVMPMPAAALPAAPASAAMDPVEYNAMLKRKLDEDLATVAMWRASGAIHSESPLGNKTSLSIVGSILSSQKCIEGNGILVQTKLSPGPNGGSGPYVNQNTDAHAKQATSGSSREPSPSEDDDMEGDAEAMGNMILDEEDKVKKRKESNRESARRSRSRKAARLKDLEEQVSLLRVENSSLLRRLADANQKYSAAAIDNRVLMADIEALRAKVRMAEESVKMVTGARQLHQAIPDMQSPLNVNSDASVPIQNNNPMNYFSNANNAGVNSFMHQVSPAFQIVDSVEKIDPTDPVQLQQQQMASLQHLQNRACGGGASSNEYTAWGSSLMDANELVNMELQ
Nature of the test: protein-binding microarray (RPBM); PBS, 2% BSA, 51.3 ng/ul salmon testes DNA, 50 uM zinc acetate, 200 nM TF, 25 C, 1 h; high values mean tight binding. To be noted: protein: recombinant; tags: N-terminal polyhistidine and DsRed monomer fusion (pET32a); chain copies: 2; label: CyDye5-dUTP incorporated in the synthesized complementary strand; 3' TTTTT single-stranded linker to array surface; dsDNA, one strand shown. The method in brief:
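Transcription factors were each fused at the N-terminus to a polyhistidine tag plus DsRed and expressed in E. coli BL21-CodonPlus before Ni–NTA purification. Binding to a double-stranded custom Agilent array was carried out with 200 nM protein at 25 °C for 1 h in PBS, 2% BSA, salmon testes DNA and 50 µM zinc acetate. The binding signal is per-feature fluorescence intensity, in arbitrary units, on an Axon 4000B scanner.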
For “CGTCGGCGGCGGCGGAGGGGAGGACGACGTGGTCGACCTCCGGAGTCACCTAGTGCAG”, the binding signal is 3590 fluorescence intensity (a.u.).

With “CTGCACGTTACTCACGTGGCATCTCCAACTCTACCGCCAACGGAGTCACCTAGTGCAG”, the binding signal is 7570 fluorescence intensity (a.u.).

Regarding “TATGAGTATCCTATATACATATATATACATATATATATACCGGAGTCACCTAGTGCAG”, the binding signal is 27300 fluorescence intensity (a.u.).

As for “GGGCCCCGCAGGCGCAGGCGCAGCGGTACGCCGTCGTCGGCGGAGTCACCTAGTGCAG”, the binding signal is 54200 fluorescence intensity (a.u.).

As for “CTTATCTACTTGATATTTGCATATGTATACAGTTTTACTGCGGAGTCACCTAGTGCAG”, the binding signal is 3220 fluorescence intensity (a.u.).

As to “ATAAATTTGGACGCATCCCAAAATTCGGCAAACATATGACCGGAGTCACCTAGTGCAG”, the binding signal is 39200 fluorescence intensity (a.u.).

Regarding “TGTGAATTACTAGTAGTACGTAAGCATAAATACGCCACCCCGGAGTCACCTAGTGCAG”, the binding signal is 3550 fluorescence intensity (a.u.).

For “AAATGGCCTTGCACACCTTGTCATTGAAATTAAGAACAAACGGAGTCACCTAGTGCAG”, the binding signal is 6400 fluorescence intensity (a.u.).

As for “AACCACCCTCCGCCGCCGCCGCCGCTCGCCGTAGTCACCTCGGAGTCACCTAGTGCAG”, the binding signal is 3180 fluorescence intensity (a.u.).

Turning to “TCACTCAAATTTACAGTGCATTTTCTTGTAAGTTACAGTGCGGAGTCACCTAGTGCAG”, the binding signal is 4800 fluorescence intensity (a.u.).

Consider “CTCCTCTCCTCCCTCCTCGACTTCTCCGCTTTCTCCGCCTCGGAGTCACCTAGTGCAG”, for which the binding signal was 3230 fluorescence intensity (a.u.).

Take “TCTCCACTTCAGAGACGGTCCCACCTGTCATCCGCTCATACGGAGTCACCTAGTGCAG”: the binding signal was 4680 fluorescence intensity (a.u.).

For the sequence “CCAACTTTTCCATCACATCGTTCCAATTTCAACCAAACTTCGGAGTCACCTAGTGCAG”, the binding signal was 21900 fluorescence intensity (a.u.).

With “TATGTGGACCATAGTGGCCTTCGGCAATATGGATTAGTAGCGGAGTCACCTAGTGCAG”, the binding signal was 47700 fluorescence intensity (a.u.).

In the case of “AGGTGGAGGCGCCGGTGTGGGTGGTGGAGCGGGAGGAGGTCGGAGTCACCTAGTGCAG”, the binding signal was 4096 fluorescence intensity (a.u.).

In the case of “GTTGACATATGGATCCTGGTGTTATCGACTCAATGTAGAGCGGAGTCACCTAGTGCAG”, the binding signal was 5150 fluorescence intensity (a.u.).

As for “TATACAAGTCAGCTGCTGCTCGATCTTGTCATGAGAGCCCCGGAGTCACCTAGTGCAG”, the binding signal is 5140 fluorescence intensity (a.u.).

Turning to “GTGTGGTTTTGCTGATGTGGCGCTGACGTGGCGATATTGACGGAGTCACCTAGTGCAG”, the binding signal was 48500 fluorescence intensity (a.u.).

With “CCGGAGCCAGTAGTAGCGTTGAGTCGTTGTCGCGAGATGGCGGAGTCACCTAGTGCAG”, the binding signal is 3260 fluorescence intensity (a.u.).

“TACCTTACCTGTACGGCAGGCATGCATGTTACTCCAGTAGCGGAGTCACCTAGTGCAG”: the binding signal is 39800 fluorescence intensity (a.u.).

In the case of “GGGCCCCTCCCAAATCTCCCATGGTTCCATCCATCCCCATCGGAGTCACCTAGTGCAG”, the binding signal is 3890 fluorescence intensity (a.u.).

For “GGTGATTGCATTTGCTGATGTCAGGTATGCCTATTATATTCGGAGTCACCTAGTGCAG”, the binding signal is 14700 fluorescence intensity (a.u.).

Turning to “ACCTTCTAGACAAGGGTATGATGACATGTACCGATCCCAACGGAGTCACCTAGTGCAG”, the binding signal is 6680 fluorescence intensity (a.u.).

On to “GAGAAATGACGACACATCCTCTCGAGTGATCAGGATCCGTCGGAGTCACCTAGTGCAG”, for which the binding signal was 3590 fluorescence intensity (a.u.).

For the sequence “GCCTCACAACCCGCATGGACACTGACATCGGCATCATCATCGGAGTCACCTAGTGCAG”, the binding signal is 4260 fluorescence intensity (a.u.).

Take “TCTTTTGGTTTACAACACTTTGTATGCTAGCATTATTTTGCGGAGTCACCTAGTGCAG”: the binding signal was 3420 fluorescence intensity (a.u.).

For the sequence “ATAAATACCAGCTTTCCAACCATCACTTATTCACTTGCCCCGGAGTCACCTAGTGCAG”, the binding signal was 3740 fluorescence intensity (a.u.).

As for “TTATTTCTACTGCCACGTAGGTGCCACGTCAACGCCACGTCGGAGTCACCTAGTGCAG”, the binding signal was 37400 fluorescence intensity (a.u.).

“CAGACCAGGGTTACTCTCCTCAACATTCTTAGCTCATAGACGGAGTCACCTAGTGCAG”: the binding signal was 47700 fluorescence intensity (a.u.).

As to “GTATCAAAACATATTCAATCATAGATTTAATGAAAACTAACGGAGTCACCTAGTGCAG”, the binding signal was 3360 fluorescence intensity (a.u.).

On to “GTTTGTTGTCGATACAATCACTAGTTGTGTTTGTTAATTTCGGAGTCACCTAGTGCAG”, for which the binding signal is 4170 fluorescence intensity (a.u.).

As to “CTGAATTTGACTCTTGGATGGTGACTATGATGTCCAAGTACGGAGTCACCTAGTGCAG”, the binding signal is 45100 fluorescence intensity (a.u.).

Consider “CCGCGCCGTCCCTCCTGACGCGGCGTCTCGCCGCCGCCGCCGGAGTCACCTAGTGCAG”, for which the binding signal is 3780 fluorescence intensity (a.u.).

Take “TTTACATGTGTAGATCTAATGATGTGTTAATGCTAGTATACGGAGTCACCTAGTGCAG”: the binding signal is 4500 fluorescence intensity (a.u.).

For the sequence “TTAACCCCGTCACGTCACCTCTCTCTCTCTCTACCGTCTCCGGAGTCACCTAGTGCAG”, the binding signal was 9720 fluorescence intensity (a.u.).

Take “ACCAGTGCGCCACTGCCAGCGCAGCACCCGCCCGGTTTAACGGAGTCACCTAGTGCAG”: the binding signal is 3240 fluorescence intensity (a.u.).

Turning to “GGTCCCGTCAGGGAAGGACCCCACGTCCTCGGTTCCATTCCGGAGTCACCTAGTGCAG”, the binding signal was 3910 fluorescence intensity (a.u.).

Turning to “GACGATCAAGATCGACACGACCAACGTGGCATGTTGCGTACGGAGTCACCTAGTGCAG”, the binding signal is 9470 fluorescence intensity (a.u.).

Turning to “TCGTCGATGTCACCGCCACCACCGTCGTCATCGCTGCCTTCGGAGTCACCTAGTGCAG”, the binding signal was 3820 fluorescence intensity (a.u.).

Take “ATTTCATCCTTATTAGGGCCTATTTGGAGCATTGGCAGGGCGGAGTCACCTAGTGCAG”: the binding signal is 3750 fluorescence intensity (a.u.).

“ATAGTATAAAAGTAATGTGATGTGGCTTTATGAGAGAAAACGGAGTCACCTAGTGCAG”: the binding signal was 3780 fluorescence intensity (a.u.).

Take “GGAAAGGCGCCACGTAATAAATAGAAACAGACTCAGCACTCGGAGTCACCTAGTGCAG”: the binding signal was 6760 fluorescence intensity (a.u.).

Turning to “CTGAAAAGTTGTGTGTGTATGACATGTTGATGTGATGGAACGGAGTCACCTAGTGCAG”, the binding signal was 5180 fluorescence intensity (a.u.).

Consider “GGTTCCATGCCTCGCCGTTTATCTATCTAATTTACTAGCACGGAGTCACCTAGTGCAG”, for which the binding signal was 3170 fluorescence intensity (a.u.).

As for “TCCGCGGCTCCGCGCTCTCCCCTCGCCGGTGTCACCGCTCCGGAGTCACCTAGTGCAG”, the binding signal is 3390 fluorescence intensity (a.u.).

Regarding “CCCCACTGATGATGATGATGACTCGATTCTATTCCACCGCCGGAGTCACCTAGTGCAG”, the binding signal is 5550 fluorescence intensity (a.u.).

For the sequence “CGCGCGTGCGGTTCTTGTGTCCGAGGGTGGTGGTGTGTGGCGGAGTCACCTAGTGCAG”, the binding signal was 3360 fluorescence intensity (a.u.).

On to “GAAGTGTCCATATTGAGTCATTTGTCCATTTGCCCAGGCACGGAGTCACCTAGTGCAG”, for which the binding signal is 4960 fluorescence intensity (a.u.).

For the sequence “ACTATCAAGTTCGGATTAACCGAACCAATACAACCACTCACGGAGTCACCTAGTGCAG”, the binding signal is 21900 fluorescence intensity (a.u.).

For the sequence “TGTTAAATTCGTCTCGCAAAATAGCCTAAGGGTTATAGAACGGAGTCACCTAGTGCAG”, the binding signal was 40500 fluorescence intensity (a.u.).

Consider “ACAGGAATATCTCTTCGAGGGATTAAAATTCACTCCCACTCGGAGTCACCTAGTGCAG”, for which the binding signal was 50800 fluorescence intensity (a.u.).

For “AGGTAATGTATCATAAAACTATAGATTTAACACTAAATTTCGGAGTCACCTAGTGCAG”, the binding signal is 53000 fluorescence intensity (a.u.).

With “GCCACCGCCGCGGGCGCGGCCCCGGCCCCGGCCCCGGCCGCGGAGTCACCTAGTGCAG”, the binding signal was 3390 fluorescence intensity (a.u.).

Take “CGCTGGTGAAGTGGTGATGCGCCTAATCGTTTTCTTCGCGCGGAGTCACCTAGTGCAG”: the binding signal was 3260 fluorescence intensity (a.u.).

With “GGGCGGCGACGACGGTCACGGCGGACAAGGGCGGCGGCAACGGAGTCACCTAGTGCAG”, the binding signal is 3160 fluorescence intensity (a.u.).

Consider “AGAAAAGAAAACGCGGCAATAAACAATGACACGGCCTGTCCGGAGTCACCTAGTGCAG”, for which the binding signal is 4200 fluorescence intensity (a.u.).

For “CGGTCGGTCCATCGCCCTCCGTCCCCATCCCCACCGTCACCGGAGTCACCTAGTGCAG”, the binding signal is 41900 fluorescence intensity (a.u.).

With “TGGAGGAAGTCAGTAGGATCCCACGTGTCATACTCACACCCGGAGTCACCTAGTGCAG”, the binding signal was 22200 fluorescence intensity (a.u.).

Take “CTGACGACCCGGATCAACCATTGGCAGCAGCTCCTGTACACGGAGTCACCTAGTGCAG”: the binding signal was 3580 fluorescence intensity (a.u.).

Regarding “GCGCCACCTATAAAACGCCCGCGCGCCCCGCGCCGCCTCCCGGAGTCACCTAGTGCAG”, the binding signal was 40300 fluorescence intensity (a.u.).
